Compound activity: PubChem, several laboratories
TMEM16A inh: inhibitors of mouse TMEM16A calcium-activated chloride channel; Q8BHY3; AID 588511; normalized B-score (activity score, 25-100; higher = stronger inhibition) at 10 µM; 1.2% of 310,000 active; HEK293 TMEM16A/YFP iodide influx fluorescence, ionomycin;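 active = ratio plate-corrected score three or more library SD toward inhibition, starting fluorescence score within five deviations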;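 note: score derived from kinetic fluorescence span divided by baseline fluorescence per well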
ANO1 activ: activators or potentiators of mouse TMEM16A chloride channel; HEK293 TMEM16A/YFP-H148Q/I152L, iodide quench fluorescence; hits give low values; B-score at 10 µM; 0.3% of 340,000 active; AID 623877;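 active = fluorescence-ratio B-score plate-corrected deviation score at least 3 library SD below zero, with starting fluorescence score within 5 deviations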;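 note: channel opened by trigger with iodide after compound preincubation; score built on the fluorescence ratio of max minus min over baseline; more negative score means more quench and so TMEM16A activation or potentiation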
PKA-R1A act: PKA-R1A complex activation | P00514+P68181 | PKA-R1A dissociation, Cy5-IP20 fluorescence polarization; scaled: DMSO 0%, 113 µM cGMP 100% | activation, % at 11.4 µM | 0.083% of 340,000 active | AID 504707;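 active = percent activation above the mean of all tested compounds plus 3 SD, cut at about 19% in these data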;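 note: higher means more PKAc released from R1A so a rise in polarization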
CHT block: inhibits the human high affinity choline transporter | AID 488975 | 0.86% of 310,000 active | B-score at 10 µM | CHT-expressing cells, membrane potential dye, choline response; hits give low values;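 active = B-score over 3 SD under the library average, and starting fluorescence ratio not unusually high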;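 note: choline stimulus applied at its EC90 after an EC20 pre-addition; B-score computed on integrated fluorescence ratio after choline addition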
Target sequence (Q9GZV3 whole entry, looked up): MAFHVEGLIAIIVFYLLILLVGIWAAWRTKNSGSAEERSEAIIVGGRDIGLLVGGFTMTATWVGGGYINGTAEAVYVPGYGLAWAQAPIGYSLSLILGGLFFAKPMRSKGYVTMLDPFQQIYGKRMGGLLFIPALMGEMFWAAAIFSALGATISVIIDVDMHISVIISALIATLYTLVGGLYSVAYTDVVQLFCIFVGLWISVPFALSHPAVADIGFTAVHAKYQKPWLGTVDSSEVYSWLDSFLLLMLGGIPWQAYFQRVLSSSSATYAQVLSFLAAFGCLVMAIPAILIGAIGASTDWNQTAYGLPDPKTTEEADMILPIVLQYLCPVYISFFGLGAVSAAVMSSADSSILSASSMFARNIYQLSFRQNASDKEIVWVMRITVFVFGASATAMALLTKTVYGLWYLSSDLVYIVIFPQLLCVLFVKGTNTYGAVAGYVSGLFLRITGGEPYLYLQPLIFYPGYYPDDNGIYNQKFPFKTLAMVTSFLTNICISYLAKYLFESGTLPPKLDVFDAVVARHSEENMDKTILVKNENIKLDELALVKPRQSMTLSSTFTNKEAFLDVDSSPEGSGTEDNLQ
PKA-R2B act: activators of human PKA-R2B complex | PKA-R2B holoenzyme dissociation, Cy5-IP20 fluorescence polarization; R2B truncated from residue 108, S112A mutant; 0% DMSO only, 100% 113 µM cGMP | activation, % at 11.4 µM | 0.079% of 340,000 active | AID 504700;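 active = activation above a cutoff set at the mean over all compounds plus 3 SD, cut at about 18% in these data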;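 note: higher means more holoenzyme dissociation and a rise in polarization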
CHT allo act: allosteric activators of human choline transporter CHT | 0.49% of 310,000 active | CHT-expressing cells, membrane potential dye, choline EC20; hits give high values; LV-AA mutant CHT in HEK293 cells | B-score at 10 µM | AID 488977 | Q9GZV3;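 active = initial fluorescence not abnormally high and integrated response B-score, plate-corrected, over 3 SD above library mean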
TMEM16A reconf: re-confirmation of mouse TMEM16A chloride channel inhibitors | shares compounds with TMEM16A inh | inhibition, % at 10 µM | 39% of 2,300 active | HEK293 TMEM16A/YFP-H148Q, iodide quench fluorescence; ionomycin added to raise cell calcium | AID 652189;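 active = mean duplicate percent inhibition, scaled so buffer wells are 0 and the reference blocker 100, over three buffer SD above buffer mean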
TMEM16A Ca cntr: alters calcium mobilization in TMEM16A HEK293 cells, counter-screen; shares compounds with TMEM16A inh; calcium response (% of ionomycin), % at 10 µM; 2% of 2,300 active; TMEM16A/YFP HEK293, Fluo4 calcium mobilization;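 active = duplicate-averaged calcium signal over 20% of the ionomycin maximum, relative to buffer baseline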;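 note: each well's signal is peak minus trough fluorescence divided by its pre-addition baseline; 0% = buffer wells and 100% = ionomycin wells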
Parental YFP cnt: parental YFP-HEK293 iodide quench counter-screen activity. shares compounds with TMEM16A inh. ionomycin. YFP ratio F(max-min)/F0 at 10 µM. 2,300 tested, under 10 active. AID 652233;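 active = yellow fluorescent protein signal ratio exceeding the buffer control mean by over 5 SD of those controls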;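 note: ratio is mean of duplicate wells from kinetic YFP trace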
ClC-1 inh: selectivity of TMEM16A inhibitors: inhibition of rat ClC-1 chloride channel; CHO ClC-1-YFP, iodide influx fluorescence quench; iodide control reads 0, buffer control 100; shares compounds with TMEM16A inh; 2,300 tested, under 10 active; ratio percent, % at 10 µM;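 active = duplicate-mean ratio percent above the mean of iodide-only control wells, which defines zero, plus 5 of their SD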;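 note: higher percent means stronger block of ClC-1 iodide influx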
* hit, by the source's call; i = inactive; / = no result shown. Hits are enriched below; roughly 2.5% of the tested compounds scored in any of these assays.

SMILES | TMEM16A inh | ANO1 activ | PKA-R1A act | CHT block | PKA-R2B act | CHT allo act | TMEM16A reconf | TMEM16A Ca cntr | Parental YFP cnt | ClC-1 inh
CCCCN(C)CCn1c(=S)[nH]c2ccc(N3CCOCC3)cc2c1=O | 25* | i | 1.1 | i | 0.7 | i | i | i | -0.896 | -5.5
CC(C)Cc1csc(NC(=O)c2ccc(Cl)cc2)c1C(=O)O | 25* | i | -13.4 | i | -11.4 | i | 39.0%* | i | -0.808 | -5.0
O=C(O)c1ccc(-n2nc(C(F)(F)F)cc2-c2cccs2)cc1 | i | i | -3.9 | i | -0.3 | i | / | / | / | /
Cc1c(Cl)cccc1NC(=S)NNc1ncc(C(F)(F)F)cc1Cl | 25* | i | -15.6 | -5.27* | -1.2 | i | 40.0%* | i | -1.19 | -13.0
COc1ccc(S(=O)(=O)Nc2cccc(NC(C)=O)c2)cc1 | 25* | i | -6.6 | i | -12.9 | i | i | i | -0.839 | -3.0
COc1cccc(OC)c1OCCCCc1c(C)n[nH]c1C | i | i | -3.2 | i | -0.1 | i | / | / | / | /
COc1ccc(-c2csc(C3=C(O)CN(C(C)C)C3=N)n2)cc1OC | i | i | 8.0 | i | 3.0 | i | / | / | / | /
CC(C)C(OC(=O)CN1C(=O)c2ccccc2C1=O)C(=O)NC1CCCCC1 (configuration not stated) | i | i | 2.6 | i | 0.0 | i | / | / | / | /
COc1ccc(NC(=O)Nc2ccc(O)c3ccccc23)cc1 | i | i | / | i | / | i | / | / | / | /
CCOC(=O)c1[nH]c2ccc(OC)cc2c1NC(=O)CN1CCSCC1 | 100* | i | 0.2 | i | -11.9 | i | i | i | -0.941 | 3.0
Cc1ccc(C(=O)NC2CCCCCC2)cc1S(=O)(=O)N1CCOCC1 | i | i | -7.0 | i | 2.2 | i | / | / | / | /
O=C(O)c1nn(CC(=O)N2CCN(c3ccccc3)CC2)c(=O)c2ccccc12 | i | i | -5.7 | i | -3.9 | i | / | / | / | /
CC(C)NS(=O)(=O)c1ccc(CCC(=O)N2CCC(C(N)=O)CC2)cc1 | i | i | 2.4 | i | -3.3 | i | / | / | / | /
Cc1ccc(S(=O)(=O)N2CCN(C(=O)CCc3c[nH]c4ccccc34)CC2)c(C)c1 | / | i | -11.3 | / | -10.0 | / | / | / | / | /
Nc1ccccc1C(=O)NNC1=C(C(=O)C(F)(F)F)CCC1 | i | i | 6.4 | i | 8.9 | i | / | / | / | /
O=C(CSc1ncc(-c2ccccc2)n1-c1ccccc1)NCc1ccco1 | 25* | i | -4.0 | i | 3.9 | i | i | i | -0.983 | -8.5
COc1ccc(C(=O)N[C@H](C(=O)Nc2cccc(S(=O)(=O)N3CCOCC3)c2)C(C)C)cc1 | / | / | -4.4 | / | 5.2 | / | / | / | / | /
C=CCn1c(N2CCN(c3ccc(OC)cc3)CC2)nc2c1c(=O)[nH]c(=O)n2C | i | i | -8.4 | i | -5.0 | i | / | / | / | /
C=CCOC(=O)C1=C(C)NC(SCC)=C(C#N)C1c1ccc(Cl)cc1 (configuration not stated) | 100* | i | -9.7 | i | -11.7 | i | 22.5%* | i | -1.25 | -20.0
O=C(NN1C(=O)/C(=C/c2ccc(O)c(O)c2)SC1=S)c1ccccc1 | i | i | -12.9 | i | -2.3 | i | / | / | / | /
O=S1(=O)CC/C(=N\O)c2ccccc21 | 25* | i | 9.6 | i | 1.4 | i | i | i | -1.17 | -3.5
N#CC1=C(N)OC2=C(CCc3ccccc32)C1c1ccccc1 (configuration not stated) | 100* | i | 3.5 | i | -4.0 | i | 51.5%* | i | -1.1 | -10.0
Nc1c(C(=O)NCCc2ccccc2)nnn1Cc1ccccc1 | i | i | 4.0 | i | -0.7 | i | i | i | -0.802 | -4.0
Cc1cccc(OCC(=O)Nc2nc3ccc([N+](=O)[O-])cc3s2)c1 | 25* | i | -4.1 | i | -12.6 | i | i | i | -0.962 | 2.0
O=C(N=Nc1c(O)[nH]c2ccccc12)c1ccco1 | i | i | -7.4 | i | -2.4 | i | / | / | / | /
SMILES | TMEM16A inh | ANO1 activ | PKA-R1A act | CHT block | PKA-R2B act | CHT allo act | TMEM16A reconf | TMEM16A Ca cntr | Parental YFP cnt | ClC-1 inh
O=C(c1ccccc1)c1ccc(OCC(O)CN2CCN(Cc3ccccc3)CC2)cc1 (configuration not stated) | 100* | i | 2.9 | i | 1.9 | i | i | i | -1.15 | -10.5
CCn1c(SCC(=O)c2ccc3c(c2)OCCO3)nnc1C(C)C | i | i | -8.7 | i | -3.1 | i | i | i | -1.01 | -8.5
COc1ccc(C2/C=C\CN(Cc3ccco3)CC(=O)N2Cc2ccc(F)cc2)cc1 (configuration not stated) | i | i | 7.1 | i | -6.2 | i | / | / | / | /
Cc1ccc(NC(=O)CN(C)C(=O)c2cc3ccccc3o2)cc1 | i | i | 10.0 | i | 0.0 | i | / | / | / | /
Cc1[nH]n(-c2ccccc2)c(=O)c1C(c1ccc(O)c([N+](=O)[O-])c1)c1c(C)[nH]n(-c2ccccc2)c1=O | 100* | i | -0.9 | -6.12* | 0.3 | i | 34.5%* | i | -0.923 | -11.5
COc1ccccc1CNC(=O)CCCNC(=O)Cn1cnc2sc(C)c(C)c2c1=O | i | i | -2.1 | i | 5.7 | i | / | / | / | /
CC(=O)Nc1ccc(OC(F)(F)C(F)C(F)(F)F)c(NC(C)=O)c1 (configuration not stated) | 100* | i | 3.8 | i | 3.8 | i | i | i | -1.17 | -6.5
C/C=C1\COC(C(=O)NCc2ccccc2)(C(F)(F)F)C=C1C=C(C)C (configuration not stated) | 100* | i | -4.4 | i | -8.0 | i | i | i | -1.26 | -13.0
